PubChem BioAssay (NCATS)
Results filed as inconclusive are left out. Activity calls are given as the source filed them. Calls follow the shape of the dose curve; as a rule, active = well fitted curve in the direction sought with a large enough effect; inconclusive = small, poorly fitted or top-dose-only effect, or another doubt; inactive = no such curve, though single readings can be large; an effect the other way counts as inactive or inconclusive.

Tests used:
[1] = A2780 Cisplatin Sensitive Ovarian Cancer Cell Toxicity qHTS against the NCATS CANVASS Library (AID 1347353); conditions: A2780 ovarian cancer viability, ATPLite luminescence, 72 h; at 46.1 µM (top of the series); also: nearly all actives have a fitted effect of over 60% in size
How it was run: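 Cells are plated at 750 per well and rest for 4 hours. Compounds are added across eleven concentrations, and incubated 72 hours before ATP is quantified by luminescence.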

[2] = UWB1.289-WTBRCA1 Cancer Cell Toxicity qHTS against the NCATS CANVASS Library (AID 1347354); conditions: UWB1.289-WTBRCA1 viability, CellTiter-Glo luminescence, 72 h; at 38.3 µM (top of the series)
How it was run: (§1)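 First, 1000 cells go into each well and rest for 4 hours. Next, an 11-point dilution range is pinned in. Plates then incubate 72 hours before CellTiter-Glo addition and luminescence reading.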

[3] = HEK-293 Cancer Cell Toxicity qHTS against the NCATS CANVASS Library (AID 1347355); also: nearly all actives have a fitted effect of over 65% in size
How it was run: as §1

[4] = HPAF-II 24hr Apoptosis Induction qHTS against the NCATS CANVASS Library (AID 1347356)
How it was run: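 Cells seeded at 500 per well, then compounds pin-transferred in an 11-point concentration series. After 24 hours at 37 degrees C, Caspase-Glo 3/7 was added and luminescence measured following 15 min at room temperature.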

[5] = HEK293 18hr Apoptosis Induction qHTS against the NCATS CANVASS Library (AID 1347357)
How it was run: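 Caspase-3/7 luminescence (DEVD substrate, Caspase-Glo) after 18 h compound exposure of HEK293 cells, 500 cells/well; 11-point series; doxorubicin titration as control.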

[6] = HPAF-II 12hr Apoptosis Induction qHTS against the NCATS CANVASS Library (AID 1347358)
How it was run: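 Cells plated at 500 per well are dosed with compound and incubated 12 hours at 37 degrees C. Caspase-Glo 3/7 reagent is added and, after 15 min at room temperature, luminescence proportional to caspase activity is measured.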

[7] = HEK293 24hr Apoptosis Induction qHTS against the NCATS CANVASS Library (AID 1347359)
How it was run: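 HEK293 cells, 500 per well, exposed to an 11-point compound series for 24 hours at 37 degrees C. Caspase 3/7 activity read by Caspase-Glo luminescence (DEVD substrate) after 15 min at room temperature.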

[8] = HPAF-II 18hr Apoptosis Induction qHTS against the NCATS CANVASS Library (AID 1347360)
How it was run: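 Caspase-Glo 3/7 luminescence (DEVD substrate) after 15 min RT; HPAF-II, 500 cells/well, 18 h compound exposure at 37 degrees C, qHTS series; doxorubicin control 0.1nM - 4uM.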

[9] = HEK293 12hr Apoptosis Induction qHTS against the NCATS CANVASS Library (AID 1347361)
How it was run: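 500 HEK293 cells/well; cpds pin-transferred, 11-pt conc series; 12 h, 37 degrees C/5% CO2; Caspase-Glo 3/7 added, 15 min RT dark; luminescence.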

[10] = system: NAD(P)H diaphorase (Clostridium kluyveri); test: Diaphorse counterscreen qHTS: Assay Interference Panel against the NCATS CANVASS Library (AID 1347362)
How it was run: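 Clostridium kluyveri diaphorase in PBS + 0.01% Tween-20 preincubated 15 min with compounds. Resazurin and NADH then added for 5 min at room temperature in the dark; resorufin fluorescence read (ex 525, em 598).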

[11] = target: Luciferin 4-monooxygenase (Photinus pyralis) (UniProt P08659); test: Firefly luciferase counterscreen qHTS: Assay Interference Panel against the NCATS CANVASS Library (AID 1347363)
How it was run: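 Purified P. pyralis luciferase (0.04 ug/mL, 4x reagent) added to Tris-acetate buffer with 0.013 mM D-luciferin, 0.013 mM ATP and 13.3 mM Mg-acetate; compounds preincubated 15 min, then luminescence read after 5 min, RT.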

[12] = KB-8-5-11 Cancer Cell Toxicity qHTS against the NCATS CANVASS Library (AID 1347364); also: nearly all actives have a fitted effect of over 75% in size
How it was run: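 Terse: KB-8-5-11, 500 cells/well, 72 hr, 37C/5% CO2, 11-pt titration, CellTiter-Glo readout; confirmatory runs ± 1uM tariquidar in medium.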

[13] = SDT Cancer Cell Toxicity qHTS against the NCATS CANVASS Library (AID 1347365);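 also: SDT canine glioma cells 500 per well in 1536 well plates; nearly all actives have a fitted effect of over 60% in size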
How it was run: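 Cytotoxicity is measured from cellular ATP: compounds in an 11-point concentration series are pinned onto SDT cells, incubated 72 hr at 37C, then CellTiterGlo is added and luminescence read.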

[14] = KB-3-1 Cancer Cell Toxicity qHTS against the NCATS CANVASS Library (AID 1347366); conditions: KB-3-1 viability, CellTiter-Glo luminescence, 72 h; at 46.1 µM (top of the series); also: nearly all actives have a fitted effect of over 75% in size
How it was run: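 500 KB-3-1 cells/well; compounds pin-transferred, 11-pnt series; 72 hr, 37C/5% CO2; CellTiter-Glo, 10 min RT; luminescence read-out.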

[15] = qHTS for ATAD5 Agonist screened against the NCATS CANVASS Library (AID 1347367)
How it was run: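 Luminescence read-out: ATAD5-driven luciferase in stably transfected HEK 293T cells, which rises post-transcriptionally with DNA damage. Cells were exposed 16hr at 37C to test compound; a CellTiter-Fluor fluorescence read (1hr) measured viability first.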

[16] = G06 Cancer Cell Toxicity qHTS against the NCATS CANVASS Library (AID 1347368); also: nearly all actives have a fitted effect of over 60% in size
How it was run: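 Cells were plated at 500 per well, then compounds were added over an 11-point range. After 72 hr at 37C, CellTiterGlo was added and luminescence measured as ATP content.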

[17] = MCF7 Cancer Cell Toxicity qHTS against the NCATS CANVASS Library (AID 1347369); conditions: MCF7 viability, ATP luminescence (CellTiter-Glo), 72 h; at 46 µM (top of the series)
How it was run: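 Luminescent ATP signal (CellTiterGlo) served as the cytotoxicity read-out after MCF7 breast cancer cells had been incubated 72 hr at 37C with natural products in an 11-point titration.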

[18] = qHTS for ATAD5 Antagonist screened against the NCATS CANVASS Library (AID 1347370);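 also: HEK293T cells carrying an ATAD5 luciferase reporter co-treated with 10 µM 5-fluorouridine; nearly all actives have a fitted effect of over 65% in size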
How it was run: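 Compounds (11-point) co-dosed with 10 µM 5-FUrd for 16 h at 37 °C onto HEK293T-ATAD5 luciferase reporter cells. Viability measured by CellTiter-Fluor fluorescence, then ATAD5 reporter signal by luminescence.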

[19] = J3T Cancer Cell Toxicity qHTS against the NCATS CANVASS Library (AID 1347371);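 also: J3T is a canine glioma cancer cell line seeded at 500 cells per well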
How it was run: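 Luminescence from CellTiterGlo, reporting cellular ATP, serves as the viability measure after 72 hr compound treatment of J3T canine glioma cells seeded at 500 cells/well.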

[20] = target: Nuclear receptor subfamily 1 group I member 3 (Homo sapiens) (UniProt Q14994); test: qHTS for Constitutive Androstane Receptor (CAR) Antagonist screened against the NCATS CANVASS Library (AID 1347372);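 also: cells stimulated with 50 nM CITCO agonist so inhibition reflects antagonism; luciferase from CYP2B6 promoter reporter driven by hCAR in HepG2 cells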
How it was run: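 Luminescence readout (ONE-Glo, 30 min RT) of CYP2B6-2.2kb reporter in HepG2-hCAR cells after 24hr, 37C treatment with compound against 50 nM CITCO; CellTiter-Fluor viability read beforehand.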

Measured: outcome

Chain of Luciferin 4-monooxygenase (Photinus pyralis) (P08659 whole entry, looked up): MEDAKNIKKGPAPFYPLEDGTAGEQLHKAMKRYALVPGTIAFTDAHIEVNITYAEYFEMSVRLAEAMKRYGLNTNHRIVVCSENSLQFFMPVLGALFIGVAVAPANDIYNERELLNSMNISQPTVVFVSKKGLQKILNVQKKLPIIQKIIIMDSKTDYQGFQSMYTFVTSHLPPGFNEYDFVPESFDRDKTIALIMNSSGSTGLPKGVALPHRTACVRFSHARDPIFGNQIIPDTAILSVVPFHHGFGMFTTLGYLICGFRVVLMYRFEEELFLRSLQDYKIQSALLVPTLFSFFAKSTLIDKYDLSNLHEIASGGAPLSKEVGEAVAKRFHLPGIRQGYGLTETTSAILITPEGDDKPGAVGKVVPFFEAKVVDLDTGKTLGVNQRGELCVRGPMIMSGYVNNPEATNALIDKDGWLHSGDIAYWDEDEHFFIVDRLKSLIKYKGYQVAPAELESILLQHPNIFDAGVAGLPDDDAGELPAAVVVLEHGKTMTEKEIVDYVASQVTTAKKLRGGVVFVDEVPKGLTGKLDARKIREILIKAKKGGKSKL
Chain of Nuclear receptor subfamily 1 group I member 3 (Homo sapiens) (Q14994 whole entry, looked up): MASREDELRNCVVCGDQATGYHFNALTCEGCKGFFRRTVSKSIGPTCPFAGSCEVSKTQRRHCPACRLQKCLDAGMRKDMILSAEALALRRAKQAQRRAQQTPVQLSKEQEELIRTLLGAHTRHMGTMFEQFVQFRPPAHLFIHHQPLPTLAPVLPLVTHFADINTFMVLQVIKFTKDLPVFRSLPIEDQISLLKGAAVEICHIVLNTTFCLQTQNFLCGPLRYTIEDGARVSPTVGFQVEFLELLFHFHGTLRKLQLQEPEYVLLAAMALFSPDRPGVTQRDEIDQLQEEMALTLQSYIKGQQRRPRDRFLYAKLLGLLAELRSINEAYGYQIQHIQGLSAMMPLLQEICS

CN(C)CCc1c[nH]c2ccccc12
inactive: all assays above
